Results as given in PubChem BioAssay (NCI).
About 83,000 compounds went through this panel and 20% of them were active in at least one assay; those are over-represented in the sample as a whole.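 Step 1: grow cells in 96-well plates. Step 2: add test compound at a single concentration. Step 3: incubate 48 h. Step 4: record percent growth.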 A number with no mark means an inactive call. The source made the active and inactive calls. Rule for the calls: active = growth percent below 10; inactive = the rest.

What was measured:
Assay in all cases: NCI-60 one-dose screen, 48 h (100 = growth as untreated, 0 = no growth, -100 = all killed)
SK-MEL-2 melanoma = conditions: 10 µM unless noted
SN12C renal = conditions: 10 µM unless noted
UO-31 renal = conditions: 10 µM unless noted
TK-10 renal = conditions: 10 µM unless noted
ACHN renal = conditions: 10 µM unless noted
CAKI-1 renal = conditions: 10 µM unless noted
A498 renal = conditions: 10 µM unless noted
CCRF-CEM leukemia = conditions: 10 µM unless noted
MOLT-4 leukemia = conditions: 10 µM unless noted
SR leukemia = conditions: 10 µM unless noted
RPMI-8226 leukemia = conditions: 10 µM
OVCAR-8 ovarian = conditions: 10 µM unless noted
OVCAR-5 ovarian = conditions: 10 µM unless noted
OVCAR-4 ovarian = conditions: 10 µM unless noted
SK-OV-3 ovarian = conditions: 10 µM
IGROV1 ovarian = conditions: 10 µM unless noted
OVCAR-3 ovarian = conditions: 10 µM unless noted
HS 578T breast = conditions: 10 µM unless noted
NCI/ADR-RES ovarian = conditions: 10 µM unless noted

Compound | growth (SK-MEL-2 melanoma) | growth (SN12C renal) | growth (UO-31 renal) | growth (TK-10 renal) | growth (ACHN renal) | growth (CAKI-1 renal) | growth (A498 renal) | growth (CCRF-CEM leukemia) | growth (MOLT-4 leukemia) | growth (SR leukemia) | growth (RPMI-8226 leukemia) | growth (OVCAR-8 ovarian) | growth (OVCAR-5 ovarian) | growth (OVCAR-4 ovarian) | growth (SK-OV-3 ovarian) | growth (IGROV1 ovarian) | growth (OVCAR-3 ovarian) | growth (HS 578T breast) | growth (NCI/ADR-RES ovarian)
O=C(Nc1ccc(Cl)c(Cl)c1)NC(CO)(CO)CO | 100% | 102% | 73.9% | 113% | 97.7% | 91% | 83.8% | 93.3% | 98.3% | 101% | 96.7% | 96.8% | 94.7% | 110% | 95.5% | 100% | 104% | 96% | 100%
Cc1c(C)n(CC(O)CNC2CCCCC2C)c2ccccc12 (centres undefined) | -49.9% (active) | -41.9% (active) | -87.5% (active) | -76.3% (active) | -41.3% (active) | -38.7% (active) | 63.3% | -9.05% (active) | 4.33% (active) | 1.95% (active) | -10.6% (active) | 4.94% (active) | -58.8% (active) | -26.2% (active) | 52.9% | -73.1% (active) | -89.8% (active) | 28.3% | 3.85% (active)
O/N=C/c1cccs1 | 116% | 106% | 89.1% | 118% | 97% | 91.7% | 102% | 101% | 85.5% | 96.8% | 112% | 98.3% | 100% | 115% | 118% | 108% | 119% | 116% | 121%
FC(F)(F)c1cc(CNc2nc(Cl)ncc2Br)cc(C(F)(F)F)c1 | 83.6% | 89.3% | 67.1% | 94% | 94.5% | 76.5% | 80.2% | 81.4% | 82.4% | 38.2% | 70.9% | 91.5% | 96.6% | 98.5% | 81.1% | 75% | 85.6% | 54.5% | 92.7%
Fc1ccccc1Nc1ccc2nnc(-c3ccncc3)n2n1 | 92.8% | 103% | 88% | 114% | 99.6% | 102% |  | 96.1% | 98.8% | 89.4% | 95.4% | 103% | 97.3% | 107% | 107% | 105% | 108% | 105% | 99.2%
CCOC(=O)c1c(Cl)c2c(n1Cc1cc(OC)cc(OC)c1)-c1oncc1CCC2 | 44.6% | 38.9% | 44.6% | 55.1% | 48.3% | 31.3% | -13% (active) | 7.48% (active) | 30% | 4.7% (active) | 9.5% (active) | 38.9% | 49.5% |  | 27.5% |  | -17.6% (active) | 29.6% | 8.44% (active)
Cc1nc2cc(Nc3nc(Nc4ccc(F)cc4)nc(-c4cccs4)n3)ccc2n1Cc1ccccc1 | 72.9% | 70.3% | 36.5% | 62.7% | 45.6% | 70.2% | 56% | 27.2% | 23.5% | 18% |  | 37% | 92% | 51% | 95.1% | 48.3% | 66.7% | 50.3% | 57.3%
Cc1oc2c(c1C(=O)N1CC[C@@H](N)C1)C(=O)c1c(c(O)c3ccccc3c1O)C2=O | 77.4% | 22% | 4.23% (active) | 57% | 14.8% | 28.1% | 61.5% | -3.65% (active) | 0.576% (active) | 1.4% (active) | 12.4% | 12.9% | 85.3% |  | 35.3% |  | 3.52% (active) | 34.3% | 8.79% (active)
O=S(=O)(Nc1ncccn1)c1ccc(Nc2ccc3nnc(-c4ccncc4)n3n2)cc1 | 125% | 93.9% | 81% | 115% | 98.6% | 99.6% | 87.5% |  | 109% | 102% | 109% | 103% | 94.3% | 93.8% | 103% | 105% | 104% | 84.3% | 102%
Cc1ccc(-c2nnc(COc3ccc(-c4nnc(N)s4)cc3)o2)cc1 | 104% | 82.2% | 91.7% | 106% | 107% | 94.8% | 103% |  | 77.6% | 5.12% (active) |  | 100% | 113% | 58% | 80.7% | 108% | 98.1% | 85% | 95%
O=C(O)CCN1CCN(c2cccc(Cl)c2)CC1 | 107% | 100% | 106% | 138% | 94.8% | 87.6% | 94.2% | 105% | 91.3% | 88% | 112% | 99.1% | 98.9% | 92% | 104% | 105% | 122% | 105% | 112%
O=C(NCc1ccco1)C1CCN(S(=O)(=O)c2ccc(Cl)cc2)CC1 | 82.6% | 78.3% | 57.5% | 104% | 83.5% | 70.4% | 59% | -22.6% (active) | 47.2% | 19.5% | -24.6% (active) | 80.4% | 103% |  | 94.5% |  | -64.7% (active) | 68.9% | 66.6%
CS(=O)(=O)Nc1cccc(C(=O)NCc2ccc(N3CCOCC3)cc2)c1 | 96.7% | 107% | 93% | 93.3% | 115% | 101% | 94% |  | 93.2% | 93.3% | 99.7% | 104% | 107% | 107% | 107% | 114% | 108% | 104% | 111%
O=C1C(Br)=C(c2ccccc2)C(=O)C(Br)=C1c1ccccc1 | 99.6% | 95.2% | 77.9% | 102% | 92.2% | 94% |  | 31.9% | 52.7% | 71.1% | 99.2% | 91.9% | 96.7% | 90% | 95.4% | 105% | 110% | 97.2% | 103%
Cc1nc2cc(Nc3nc(NCCO)nc(Nc4ccc(F)cc4)n3)ccc2n1Cc1ccccc1 | 122% | 91.1% | 78.8% | 133% | 98.3% | 100% | 66.2% | 1.93% (active) |  | 14.9% | 14.2% | 80% | 114% | 95.3% | 105% | 88.9% | 90.2% | 107% | 97.7%
CCCOC(=O)c1ccc2c(c1)[N+](=O)C(C(=O)c1ccccc1)=C(C(F)(F)F)[N+]2=O | -87.6% (active) | -92.3% (active) | -89% (active) | -99.1% (active) | -91.8% (active) | -92.5% (active) | -90.9% (active) | -64.4% (active) | -63.3% (active) | -41.4% (active) |  | -86% (active) | -87.7% (active) | -73.1% (active) | -99.9% (active) | -74.4% (active) | -95.3% (active) | -52% (active) | -43.1% (active)
COc1ccc(C(=O)C2=CC(=O)C(=O)C2)cc1OC | 101% | 109% | 91.5% | 98.7% | 103% | 97.4% | 94.3% |  | 101% | 94.3% | 98.7% | 113% | 98.2% | 109% | 104% | 99.3% | 108% | 110% | 99.5%
Cc1ccc(N(CSc2ccc(Cl)cc2)CSc2ccc(Cl)cc2)cc1 | 86.2% | 30.3% | 22.1% | 92.2% | 66.6% | 28.8% | -22.4% (active) |  | -16.3% (active) | 11.2% | 6.09% (active) | 66.9% | 79.1% | 85.2% |  | -10.3% (active) | 48.3% | 45% | 31.5%
